Where “and” joins values, the source holds several entries; their conditions need not be identical. Equal values may be shown once. Screen size: about 5,500 compounds; about 2,000 (36%) were called active. Another 18% or so got no clear call; they are omitted. Cut-off read from the data, not from the text of the source: active = normalized growth mostly below about 0.91 (no sharp cut-off); inconclusive = no clear call, values can overlap the other calls; inactive = mostly above about 0.92. The list shows a part of the results.
Experiment: chemical genetic growth profiling, strain panel (AID 1159580);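 note: tested at 20 µM; growth read once vehicle control cultures reached saturation at 30 °C; 1 = growth at the plate median or of vehicle wells; lower values mean less growth of the strain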
Conditions: S. cerevisiae deletion strains, growth OD

Measured: normalized growth

Cn1c(=O)c2c(ncn2CCO)n(C)c1=O
inactive: locus YAL013W, strain DEP1, hits give low values 1 | locus YAL021C, strain ccr4, hits give low values 1.02 | locus YAL026C, strain drs2, hits give low values 1.02 | locus YAL030W, strain snc1, hits give low values 1.02 | locus YBL061C, strain skt5, hits give low values 1.03 | locus YBR009C, strain hhf1, hits give low values 1.02 | locus YBR021W, strain FUR4, hits give low values 1.04 | locus YBR023C, strain chs3, hits give low values 1.01 | locus YBR171W, strain sec66, hits give low values 1.03 | locus YBR229C, strain ROT2, hits give low values 1 | locus YBR231C, strain swc5, hits give low values 1.02 | locus YBR279W, strain paf1, hits give low values 1.02 | locus YCL011C, strain gbp2, hits give low values 1.02 | locus YCL016C, strain dcc1, hits give low values 1.01 | locus YCL029C, strain bik1, hits give low values 1.02 | locus YCL061C, strain MRC1, hits give low values 1.02 | locus YCL069W, strain vba3, hits give low values 1.02 | locus YCR088W, strain abp1, hits give low values 1.02 | locus YDL005C, strain med2, hits give low values 1.02 | locus YDL035C, strain GPR1, hits give low values 0.997 | locus YDL040C, strain nat1, hits give low values 1.01 | locus YDL074C, strain BRE1, hits give low values 1.04 | locus YDL101C, strain DUN1, hits give low values 1.02 | locus YDL134C, strain PPH21, hits give low values 1 | locus YDL185W, strain tfp1, hits give low values 1 | locus YDL192W, strain arf1, hits give low values 1.01 | locus YDR001C, strain nth1, hits give low values 1.02 | locus YDR069C, strain doa4, hits give low values 1.03 | locus YDR101C, strain arx1, hits give low values 1.01 | locus YDR137W, strain rgp1, hits give low values 1.04 | locus YDR150W, strain NUM1, hits give low values 1 | locus YDR159W, strain sac3, hits give low values 1.02 | locus YDR162C, strain NBP2, hits give low values 1.01 | locus YDR195W, strain ref2 0.995 | locus YDR297W, strain sur2, hits give low values 1 | locus YDR318W, strain mcm21, hits give low values 1 | locus YDR334W, strain swr1, hits give low values 1.02 | locus YDR335W, strain msn5, hits give low values 1.02 | locus YDR388W, hits give low values 0.998 | locus YDR392W, strain spt3, hits give low values 1.03 | locus YDR502C, strain sam2, hits give low values 0.978 | locus YEL003W, strain gim4, hits give low values 1.02 | locus YEL037C, strain rad23, hits give low values 1.05 | locus YEL061C, strain CIN8 (second series), hits give low values 1.02 | locus YEL061C, strain CIN8, hits give low values 1 | locus YER015W, strain faa2, hits give low values 1.02 | locus YER016W, strain bim1, hits give low values 1.01 | locus YER110C, hits give low values 1.01 | locus YER111C, strain swi4, hits give low values 1.03 | locus YER155C, strain BEM2 (second series), hits give low values 1.04 | locus YER155C, strain BEM2, hits give low values 1.01 | locus YER167W, strain BCK2, hits give low values 0.979 | locus YFR010W, strain ubp6, hits give low values 1.02 | locus YGL078C, strain dbp3, hits give low values 0.994 | locus YGL086W, strain mad1, hits give low values 0.986 | locus YGL167C, strain pmr1, hits give low values 1.02 | locus YGL173C, strain kem1, hits give low values 1.03 | locus YGL227W, strain vid30, hits give low values 1 | locus YGL240W, strain doc1, hits give low values 1.02 | locus YGL248W, strain PDE1, hits give low values 1.01 | locus YGL253W, strain hxk2, hits give low values 1.02 | locus YGR078C, strain PAC10, hits give low values 1.02 | locus YGR135W, strain pre9, hits give low values 0.971 | locus YGR229C, strain SMI1, hits give low values 0.99 | locus YGR252W, strain gcn5, hits give low values 0.912 | locus YHR013C, strain ard1, hits give low values 1.04 | locus YHR027C, strain rpn1, hits give low values 1 | locus YHR030C, strain SLT2, hits give low values 0.999 and 0.984 | locus YHR079C, strain IRE1 (second series), hits give low values 1.01 | locus YHR079C, strain IRE1, hits give low values 0.974 | locus YHR094C, strain hxt1, hits give low values 0.998 | locus YHR129C, strain ARP1, hits give low values 1.02 | locus YHR142W, strain chs7, hits give low values 1.02 | locus YHR200W, strain rpn10, hits give low values 0.994 | locus YIL066C, strain RNR3, hits give low values 1.01 | locus YIL073C, strain SPO22, hits give low values 0.927 | locus YIL125W, strain kgd1, hits give low values 0.988 | locus YIR030C, strain dcg1, hits give low values 1.01 | locus YJL092W, strain hpr5, hits give low values 1.02 | locus YJL095W, strain BCK1 (second series), hits give low values 1 | locus YJL095W, strain BCK1, hits give low values 1.04 and 0.969 | locus YJL115W, strain asf1, hits give low values 1.02 | locus YJL129C, strain trk1, hits give low values 1.04 | locus YJL134W, strain LCB3, hits give low values 1.01 | locus YJL154C, strain vps35, hits give low values 1.02 | locus YJL164C, strain tpk1, hits give low values 1.02 | locus YJL166W, strain qcr8, hits give low values 1.02 | locus YJL168C, strain set2, hits give low values 1.01 | locus YJL187C, strain SWE1 (second series), hits give low values 1.03 | locus YJL187C, strain SWE1, hits give low values 1.01 | locus YJR043C, strain POL32, hits give low values 1.03 | locus YJR066W, strain TOR1, hits give low values 0.909

Source: PubChem BioAssay AID1159580 (chemical genetic matrix, 2015)
